Calls of active or inactive are those of the source.
How the values were obtained:
[1] = binders of probe aFSTL3 on microarray, primary screen, stem cell growth factor project, biochemical, small-molecule microarray, fluorescence 635/667 (AID 1064); settings: higher = more signal;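 further: measures binding of the biotinylated anti-FSTL3 antibody to printed compounds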
[2] = binders from COS7 lysate, DM2A8 probe, primary screen, torsin A project, cell lysate, small-molecule microarray, fluorescence 635/667 (AID 1065); settings: higher = more signal, COS7 lysate expressing mutant human TOR1A
[3] = binders of probe aFGF2 on microarray, primary screen, stem cell growth factor project, biochemical, small-molecule microarray, fluorescence 635/667 (AID 1067); settings: higher = more signal;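 further: measures binding of biotinylated aFGF2 protein to printed compounds on slides; z-score merges feature fluorescence and signal-to-noise across triplicate slides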
[4] = binders of probe aFGF10 on microarray, primary screen, stem cell growth factor project, biochemical, small-molecule microarray, fluorescence 635/667 (AID 1071); settings: higher = more signal;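 further: score merges 667 nm spot intensity and signal to noise from triplicate slides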
[5] = target: Neurogenic locus notch homolog protein 2 (Homo sapiens) (UniProt Q04721); assay: Notch2 binders on small-molecule microarrays, primary screen, biochemical, small-molecule microarray, 635 nm fluorescence, stem cell growth factors (AID 1073); settings: Notch2 binding, higher = more signal
[6] = target: Pro-neuregulin-1, membrane-bound isoform (Homo sapiens) (UniProt Q02297); assay: NRG1 binders on small-molecule microarrays, primary screen, psychiatric disease protein project, biochemical, small-molecule microarray, fluorescence 635/667 (AID 1075); settings: NRG1 binding, 635 nm fluorescence, higher = more signal;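 further: score combines 667 nm spot fluorescence with signal to noise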
Sequence of Pro-neuregulin-1, membrane-bound isoform (Homo sapiens) (Q02297 whole entry, looked up, the tested form may be a part, canonical isoform): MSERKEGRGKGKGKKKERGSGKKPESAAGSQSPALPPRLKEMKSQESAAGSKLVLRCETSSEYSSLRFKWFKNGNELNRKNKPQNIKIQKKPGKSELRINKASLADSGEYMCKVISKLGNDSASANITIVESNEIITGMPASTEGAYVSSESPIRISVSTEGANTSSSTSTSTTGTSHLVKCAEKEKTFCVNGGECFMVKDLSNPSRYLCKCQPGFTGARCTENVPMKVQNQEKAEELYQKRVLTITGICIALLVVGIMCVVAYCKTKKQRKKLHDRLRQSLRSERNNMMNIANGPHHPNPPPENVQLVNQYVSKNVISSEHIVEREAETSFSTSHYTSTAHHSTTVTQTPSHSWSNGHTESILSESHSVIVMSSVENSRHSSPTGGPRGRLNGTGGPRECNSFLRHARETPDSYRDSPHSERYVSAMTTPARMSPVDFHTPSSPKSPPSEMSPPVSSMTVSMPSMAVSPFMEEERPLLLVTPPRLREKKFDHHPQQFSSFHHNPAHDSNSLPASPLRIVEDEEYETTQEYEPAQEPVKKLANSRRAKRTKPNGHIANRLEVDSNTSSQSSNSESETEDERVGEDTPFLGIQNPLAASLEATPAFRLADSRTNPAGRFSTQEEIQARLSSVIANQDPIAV

[7] = system: Neuregulin-1 EGF-like domain; assay: binders of neuregulin-1 EGF-like domain, primary screen, biochemical, small-molecule microarray, 635 nm fluorescence (AID 1081); settings: small-molecule microarray binding, higher = more signal;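 further: binding of the protein to compounds printed on small-molecule microarray slides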
[8] = FRG1 promoter luciferase signal modulators, primary screen, FRG1 inhibition for FSHD, cell-based, C2C12 myotubes, firefly/Renilla luciferase, luminescence (AID 1084); settings: higher = more signal, called active from +8 up or from −8 down
[9] = binders of probe aFST on microarray, primary screen, stem cell growth factor project, biochemical, small-molecule microarray, fluorescence 635/667 (AID 1086); settings: higher = more signal;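 further: score merges 667 nm fluorescence with signal-to-noise of each printed compound spot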
[10] = binders of probe aHhip on microarray, primary screen, stem cell growth factor project, biochemical, small-molecule microarray, fluorescence 635/667 (AID 1087); settings: higher = more signal;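 further: score merges spot fluorescence at 667nm with spot signal to noise ratio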
[11] = system: PRMT1 (protein arginine N-methyltransferase 1); assay: PRMT1 binders on small-molecule microarrays, primary screen, biochemical, small-molecule microarray, 635 nm fluorescence (AID 1088); settings: small-molecule microarray binding, higher = more signal;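 further: binding of Prmt1 protein to compounds spotted on small-molecule microarray slides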
[12] = yeast growth modulation, basal conditions, primary screen, YJM789 clinical isolate, OD600, 24 h (AID 1089);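 further: growth of clinical yeast isolate S. cerevisiae YJM 789 seeded 1000 cells per well; test concentration not given here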; settings: S. cerevisiae YJM789 growth, higher = more signal, called active from +8 up or from −8 down
[13] = fission yeast growth modulation, primary screen, strain 972, OD600, 24 h, no modulator (AID 1090);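 further: basal condition with compound alone and no growth modifier present; test concentration not given here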; settings: S. pombe 972 growth, higher = more signal, called active from +8 up or from −8 down
[14] = S. cerevisiae growth modulation with rapamycin, primary screen, strain BY4716, OD600, 96 h (AID 1091); settings: higher = more signal, called active from +8 up or from −8 down; further: test concentration not given here
[15] = target: Torsin-1A-interacting protein 2 (Homo sapiens) (UniProt Q8NFQ8); assay: LULL1 binders on small-molecule microarray, primary screen, cell lysate, human LULL1 lysate, 635/667 nm fluorescence (AID 1092); settings: hLULL1 lysate binding, 635 nm fluorescence, higher = more signal;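 further: probe is lysate of COS7 cells overexpressing human LULL1; score merges per-feature 667 nm fluorescence with signal-to-noise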
Sequence of Torsin-1A-interacting protein 2 (Homo sapiens) (Q8NFQ8 whole entry, looked up): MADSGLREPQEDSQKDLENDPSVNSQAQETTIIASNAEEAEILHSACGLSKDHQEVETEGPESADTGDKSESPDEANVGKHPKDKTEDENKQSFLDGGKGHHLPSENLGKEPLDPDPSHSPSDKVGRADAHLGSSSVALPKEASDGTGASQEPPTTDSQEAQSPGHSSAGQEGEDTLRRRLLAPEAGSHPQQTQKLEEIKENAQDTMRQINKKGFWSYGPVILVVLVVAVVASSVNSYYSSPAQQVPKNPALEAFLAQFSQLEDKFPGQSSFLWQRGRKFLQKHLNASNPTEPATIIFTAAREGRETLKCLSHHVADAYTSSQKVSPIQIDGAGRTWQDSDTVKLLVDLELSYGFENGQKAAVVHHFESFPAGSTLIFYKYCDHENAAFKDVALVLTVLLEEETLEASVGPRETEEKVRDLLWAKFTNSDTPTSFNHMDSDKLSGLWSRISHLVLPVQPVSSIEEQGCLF

[16] = E. coli growth modulation, two-sided OD650, primary screen, E. coli filamentation project, strain DRC41, 24 h (AID 1093); settings: OD650, 24 h, higher = more signal, called active from +8 up or from −8 down;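 further: MC1000 strain lacking acrAB efflux and sulA so SOS filamentation is blocked; test concentration not given here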
[17] = small-molecule microarray binders of probe aLefty2, primary screen, biochemical, biotinylated probe, 635/667 nm fluorescence (AID 1094); settings: higher = more signal;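 further: score merges spot fluorescence near 667 nm with spot signal-to-noise ratio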
[18] = system: Noggin (protein binding on small-molecule microarray); assay: Noggin binders on small-molecule microarray, primary screen, biochemical, 635/667 nm fluorescence (AID 1095); settings: 635 nm fluorescence, higher = more signal;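 further: score merges 667 nm feature fluorescence with signal to noise over triplicate slides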
[19] = target: Neurogenic locus notch homolog protein 3 (Homo sapiens) (UniProt Q9UM47); assay: NOTCH3 binders on small-molecule microarray, primary screen, biochemical, 635/667 nm fluorescence (AID 1096); settings: NOTCH3 binding, 635 nm fluorescence, higher = more signal
Sequence of Neurogenic locus notch homolog protein 3 (Homo sapiens) (Q9UM47 whole entry, looked up): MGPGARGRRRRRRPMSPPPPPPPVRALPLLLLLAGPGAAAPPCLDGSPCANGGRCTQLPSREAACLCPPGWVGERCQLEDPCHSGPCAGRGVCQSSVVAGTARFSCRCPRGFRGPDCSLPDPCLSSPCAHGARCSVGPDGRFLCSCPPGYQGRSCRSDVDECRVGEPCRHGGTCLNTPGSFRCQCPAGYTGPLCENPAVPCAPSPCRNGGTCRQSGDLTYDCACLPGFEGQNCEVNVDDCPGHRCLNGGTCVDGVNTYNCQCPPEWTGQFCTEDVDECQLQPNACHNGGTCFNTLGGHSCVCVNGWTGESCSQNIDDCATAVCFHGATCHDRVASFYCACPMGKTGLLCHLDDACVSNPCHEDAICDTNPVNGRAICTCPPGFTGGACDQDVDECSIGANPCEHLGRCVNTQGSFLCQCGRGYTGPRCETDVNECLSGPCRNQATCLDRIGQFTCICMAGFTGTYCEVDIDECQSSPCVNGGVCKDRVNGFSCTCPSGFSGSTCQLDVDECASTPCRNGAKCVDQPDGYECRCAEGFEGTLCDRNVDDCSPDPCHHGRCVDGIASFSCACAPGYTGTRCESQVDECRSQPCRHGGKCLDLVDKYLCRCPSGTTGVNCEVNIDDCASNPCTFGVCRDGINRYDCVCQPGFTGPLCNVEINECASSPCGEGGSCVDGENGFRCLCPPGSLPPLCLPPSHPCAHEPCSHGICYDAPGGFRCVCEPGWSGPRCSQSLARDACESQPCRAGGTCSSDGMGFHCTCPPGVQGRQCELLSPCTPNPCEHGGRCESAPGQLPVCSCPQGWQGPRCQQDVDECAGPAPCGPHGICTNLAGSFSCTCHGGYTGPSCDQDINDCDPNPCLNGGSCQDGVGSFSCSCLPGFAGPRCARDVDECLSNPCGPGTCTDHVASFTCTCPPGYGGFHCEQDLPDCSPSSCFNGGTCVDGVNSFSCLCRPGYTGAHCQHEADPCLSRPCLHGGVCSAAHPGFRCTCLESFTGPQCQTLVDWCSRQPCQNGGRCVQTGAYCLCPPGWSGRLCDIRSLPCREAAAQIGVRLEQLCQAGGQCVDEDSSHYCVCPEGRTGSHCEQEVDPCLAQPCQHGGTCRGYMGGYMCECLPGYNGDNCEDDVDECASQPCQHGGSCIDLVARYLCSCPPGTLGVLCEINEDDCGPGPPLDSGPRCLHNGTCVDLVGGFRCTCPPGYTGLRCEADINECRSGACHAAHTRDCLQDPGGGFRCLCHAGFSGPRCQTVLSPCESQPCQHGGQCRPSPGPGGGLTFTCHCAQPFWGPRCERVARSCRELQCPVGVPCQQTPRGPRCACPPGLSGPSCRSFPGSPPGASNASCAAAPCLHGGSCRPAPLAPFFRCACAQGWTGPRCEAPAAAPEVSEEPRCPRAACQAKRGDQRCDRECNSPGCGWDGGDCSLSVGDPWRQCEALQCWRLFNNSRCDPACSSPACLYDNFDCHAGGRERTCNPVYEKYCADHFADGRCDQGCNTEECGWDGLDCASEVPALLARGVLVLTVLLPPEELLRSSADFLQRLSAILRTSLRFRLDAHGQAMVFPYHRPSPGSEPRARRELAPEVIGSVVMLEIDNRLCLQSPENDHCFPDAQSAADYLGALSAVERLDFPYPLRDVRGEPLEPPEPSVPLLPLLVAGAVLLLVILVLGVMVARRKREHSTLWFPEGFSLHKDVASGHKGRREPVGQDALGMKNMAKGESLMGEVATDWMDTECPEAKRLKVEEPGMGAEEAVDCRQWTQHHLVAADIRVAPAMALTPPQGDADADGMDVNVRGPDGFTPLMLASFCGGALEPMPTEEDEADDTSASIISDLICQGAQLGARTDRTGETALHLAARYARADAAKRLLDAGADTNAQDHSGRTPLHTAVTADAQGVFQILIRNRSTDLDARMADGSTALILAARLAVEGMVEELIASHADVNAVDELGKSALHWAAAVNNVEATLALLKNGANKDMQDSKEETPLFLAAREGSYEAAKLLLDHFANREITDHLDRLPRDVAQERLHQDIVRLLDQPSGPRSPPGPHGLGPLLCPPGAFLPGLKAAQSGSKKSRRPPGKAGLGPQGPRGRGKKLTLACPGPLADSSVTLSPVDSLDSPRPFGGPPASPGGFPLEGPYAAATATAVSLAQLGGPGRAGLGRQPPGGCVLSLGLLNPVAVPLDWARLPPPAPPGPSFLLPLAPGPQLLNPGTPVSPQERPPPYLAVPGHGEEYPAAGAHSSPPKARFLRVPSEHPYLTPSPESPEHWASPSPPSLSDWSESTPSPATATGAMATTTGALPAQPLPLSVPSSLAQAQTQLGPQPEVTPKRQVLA

[20] = small-molecule microarray binders of probe aEGFR, primary screen, biochemical, biotinylated probe, 635/667 nm fluorescence (AID 1097); settings: higher = more signal;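 further: probe is a biotinylated anti-EGFR antibody binding compounds printed on slides; score combines fluorescence near 667 nm and signal to noise of each spot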

Compound | composite z-score [1] | composite z-score [2] | composite z-score [3] | composite z-score [4] | composite z-score [5] | composite z-score [6] | composite z-score [7] | z-score [8] | composite z-score [9] | composite z-score [10] | composite z-score [11] | z-score [12] | z-score [13] | z-score [14] | composite z-score [15] | z-score [16] | composite z-score [17] | composite z-score [18] | composite z-score [19] | composite z-score [20]
CCOC(=O)C1=CC[C@@H](c2ccc([N+](=O)[O-])cc2)N(S(=O)(=O)c2ccc(C)cc2)[C@H]1c1ccccc1 | -0.298 | 0.491 | 0.052 | 0.628 | 1.55 | 0.525 | 1.4 | -2.02 (inactive) | 0.858 | 0.0695 | 1.54 | 0.792 (inactive) | 1.45 (inactive) | 3.16 (inactive) | 2.98 | 0.413 (inactive) | 0.0511 | 1.02 | 1.14 | 0.202
COC(=O)[C@@]1(Cc2ccc(F)cc2)[C@H]2c3cc(C(=O)N4CCCC4)n(CCc4c[nH]c5ccc(OC)cc45)c3C[C@H]2CN1C(=O)c1ccccc1 | 1.66 | -0.619 | 0.803 | 1.3 | 1.58 | 1.46 | 1.19 | 1.61 (inactive) | 2.02 | 0.413 | -0.508 | -0.0567 (inactive) | -0.156 (inactive) | 2.07 (inactive) | 3.37 | -0.803 (inactive) | 0.957 | 1.26 | 1.11 | 0.44
CN(C)CCCCNC(=O)[C@H]1C[C@H]2C(=O)N[C@@H](CCCCN(C)C)C(=O)N2[C@H]1c1cccc(OCCO)c1 | -0.852 | 1.25 | 0.0025 | 1.02 | 0.591 | 0.839 | 1.32 | -0.275 (inactive) | 0.402 | -0.381 | 1.53 | 0.328 (inactive) | 1.22 (inactive) | -0.378 (inactive) | 2.74 | -0.0359 (inactive) | -0.0474 | 1.38 | 0.993 | -0.219
COCCCNC(=O)[C@]1(Cc2ccccc2N=[N+]=[N-])N=C(c2ccc(OCCCO)cc2)O[C@@H]1c1ccccc1N=[N+]=[N-] | 0.421 | -0.0585 | 0.0797 | 0.491 | 1.3 | 1.86 | 1.15 | -1.93 (inactive) | 0.847 | -0.0296 | 1.26 | -0.922 (inactive) | -0.808 (inactive) | 1.75 (inactive) | 2.72 | 0.561 (inactive) | 0.23 | 0.115 | 0.836 | 0.0656
COC(=O)[C@@]1(Cc2ccc(OC)cc2)[C@H]2c3cc(C(=O)N(C)C)n(Cc4ccccc4)c3C[C@H]2CN1C(=O)c1ccccc1 | 0.342 | 0.0293 | -0.0066 | 0.0679 | 0.571 | 1.11 | 0.828 | -1.53 (inactive) | 1.06 | -0.0597 | -0.0018 | 0.0364 (inactive) | -0.55 (inactive) | -1.42 (inactive) | 1.84 | -0.869 (inactive) | 0.0241 | 0.337 | 0.0263 | -0.254
O=C(N1CCCCC1)[C@@]1(Cc2ccccc2)COC(c2ccc(OCCCO)cc2)=N1 | 0.771 | 0.81 | 0.0661 | 1.1 | 1.33 | 1.91 | 1.25 | -2.97 (inactive) | 0.53 | 0.347 | 1.31 | -0.22 (inactive) | -5.35 (inactive) | 1.58 (inactive) | 3.21 | 1.06 (inactive) | 0.511 | -0.315 | 0.622 | 0.548
CON(C)C(=O)C=C1C[C@@H](c2cccc(Cl)c2)O[C@@H](c2cccc(Cl)c2)O1 | -0.0715 | 1.03 | 0.0168 | -0.0102 | -0.0986 | 1 | 0.524 | -1.83 (inactive) | -0.0994 | -0.0645 | 0.945 | 0.37 (inactive) | -0.873 (inactive) | 6.28 (inactive) | 0.989 | -0.168 (inactive) | -0.0309 | 0.407 | 0.121 | -0.0769
CC(C)C(O)C1C=CC2C(=O)N(C)C(=O)C2N1N(c1ccccc1)c1ccccc1 (stereo not given) | 0.626 | -0.312 | -0.0613 | -0.577 | 0.461 | 0.371 | -0.142 | -0.165 (inactive) | 0.272 | 0.0139 | -2.15 | 1.01 (inactive) | 1.55 (inactive) | 1.5 (inactive) | 2.17 | -0.573 (inactive) | 0.0443 | -0.306 | -0.853 | 0.102
CCOC(=O)C1=CC[C@@H](c2ccccc2)N(S(=O)(=O)c2ccc(C)cc2)C1 | 0.694 | 0.235 | 0.0497 | -0.0495 | 0.681 | -0.273 | 0.643 | -3.73 (inactive) | 0.648 | 0.0274 | -0.363 | 0.483 (inactive) | 1.09 (inactive) | 2.72 (inactive) | 0.353 | -0.855 (inactive) | 0.365 | -0.0914 | -0.198 | -0.0521
CCOC(=O)C[C@H]1[C@H](OC(=O)c2ccccc2-c2ccccc2)[C@@H](NC(=O)CC(C)C)c2cc(OCCCO)ccc2N1C(=O)c1ccc2ccccc2n1 | -0.469 | 0.257 | -0.0463 | 0.414 | 0.549 | -0.121 | 0.324 | 0.0832 (inactive) | 0.535 | 0.0274 | 0.0508 | -0.0014 (inactive) | -0.0812 (inactive) | 0.116 (inactive) | 1.19 | -0.64 (inactive) | -0.158 | 0.219 | -0.0063 | 0.0111

Reference: PubChem BioAssay
